Each structure is given as a SMILES string. This is part of a sample that, as a whole, favours compounds with a hit. Of some 83,000 tested, about 20% had one in any assay.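 Percent growth is the endpoint: 0 to 100 indicates growth inhibition (40 means 60% inhibition), 0 means no net growth, and negative values indicate cell death.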 Unmarked numbers belong to inactive results. The source made the active and inactive calls. The calls were made as follows: active = growth percent below 10; inactive = the rest.

We go through 31 molecules from PubChem BioAssay (NCI).

Holding throughout (assay): NCI-60 one-dose screen, 48 h (100 = growth as untreated, 0 = no growth, -100 = all killed)
Details in all cases: 10 µM unless noted

For assay [1], the system named is T-47D breast.
Assay [2] relates to BT-549 breast.
The subject of assay [3] is MDA-MB-435 melanoma.
Assay [4] has as its system SW-620 colon.
Assay [5] has as its system MCF7 breast.
The test system of assay [6] is HCT-116 colon.
Assay [7] has as its system HCC-2998 colon.
Assay [8] has as its system KM12 colon.

Take `CCCCNC(=O)c1ccc2c(c1)nc(-c1ccccc1)n2C1CCCCC1`: the growth is 88.1% in assay [1]; 99.7% in assay [2]; 99.9% in assay [3]; 107% in assay [4]; 82.1% in assay [5]; 93.1% in assay [6]. In addition, the growth in assay [7] was 102%; in assay [8] it was 88.4%.
For `N#Cc1nn(-c2cc(=O)[nH]c3ccc(Br)cc23)c(N)c1C#N`, the growth was 56.1% in assay [1]; 85.1% in assay [2]; 95.5% in assay [3]; 83.5% in assay [4]; 104% in assay [5]; 85.7% in assay [6]. The growth in assay [7] is 78.5%; in assay [8], 109%.
`O=C(Nc1ncc(Cc2ccccc2)s1)c1sc2ccccc2c1Cl`: the growth is 19.3% in assay [1]; 62.3% in assay [2]; -65.2% (active) in assay [3]; 20.4% in assay [4]; 14.4% in assay [5]; 24.8% in assay [6]. In addition, the values for the growth in assay [7] and in assay [8] were 17.6% and 12.5%, respectively.
`CSc1ccc(N2C(=N)C(=S)N(c3ccc(C)cc3)C2=O)cc1`: the growth was 83% in assay [1]; 72.2% in assay [2]; 102% in assay [3]; 103% in assay [4]; 85.4% in assay [5]; 93.7% in assay [6]. The results for the growth in assay [7] and in assay [8] were 104% and 96.5%, respectively.
As for `CCN(CC)C(=O)C1=C(C)NC(=O)NC1c1ccc2c(c1)OCO2` (stereo not drawn), the growth in assay [1] is 104%; in assay [2], 111%; in assay [3] it was 108%; in assay [4], 105%; in assay [5] it was 97.4%; in assay [6], 110%. The results for the growth in assay [7] and in assay [8] were 114% and 112%, respectively.
Regarding `CN(C)c1ccc([C@@H](C(=O)Nc2cccc([N+](=O)[O-])c2)N(C(=O)c2cc3ccccc3[nH]2)c2cccc([N+](=O)[O-])c2)cc1`, the growth in assay [1] was 84%; in assay [2], 95.4%; in assay [3], 108%; in assay [4] it was 98.7%; in assay [5], 89.6%; in assay [6] it was 90.4%. Besides, the growth is 107% in assay [7] and 103% in assay [8].
For the molecule `COc1nc(/C=C\Nc2ccc3c(c2)OCCOCCOCCOCCO3)nc(OC)n1`, the growth in assay [1] is 87.5%; in assay [2], 92.9%; in assay [3], 94.8%; in assay [4] it was 94%; in assay [5] it was 93%; in assay [6] it was 95.2%. Besides, the growth in assay [7] was 98.2%; in assay [8] it was 101%.
In the case of `C=C(C)[C@@H]1CC[C@]2(C(=O)N3CCNCC3)CC[C@]3(C)[C@H](CC[C@@H]4[C@@](C)(CCC(=O)N5CCNCC5)[C@H](C(=C)C)CC[C@]43C)[C@@H]12`, the growth was 103% in assay [1]; 88.5% in assay [2]; 74% in assay [3]; -14.4% (active) in assay [4]; 26.4% in assay [5]; -56.1% (active) in assay [6]. The growth in assay [7] is 81%; in assay [8] it was 51.2%.
`CC1=C2[C@@H](CC1)[C@]1(C)O[C@@](C3CCNCC3)(C[C@H]1OC(=O)CO)[C@H]2OC(=O)/C=C/c1ccccc1`: the growth was 62.6% in assay [1]; 81.7% in assay [2]; 88.6% in assay [3]; 93.6% in assay [4]; 74.2% in assay [5]; 74.5% in assay [6]. For the same molecule, the results for the growth in assay [7] and in assay [8] were 99% and 97.6%, respectively.
Regarding `CSc1nc(-c2ccco2)c(C#N)c(=O)n1C`, the growth is 107% in assay [1]; 92.6% in assay [2]; 102% in assay [3]; 97% in assay [4]; 98% in assay [5]; 100% in assay [6]. Moreover, the growth is 1.62% (active) in assay [7] and 103% in assay [8].
For the molecule `COc1ccc(/C=C/C(c2cc(OC)c(OC)c(OC)c2)n2cncn2)cc1O` (stereo not drawn), the growth in assay [1] was 34.4%; in assay [2], 36.6%; in assay [3], -33% (active); in assay [4] it was 27.6%; in assay [5], 21.2%; in assay [6], 10.5%. Also, the growth in assay [7] is 67.7%; in assay [8] it was 26.7%.
As to `Cc1cn(C)cn1`, the growth in assay [1] was 104%; in assay [2] it was 101%; in assay [3] it was 98.4%; in assay [4] it was 108%; in assay [5], 94.9%; in assay [6] it was 105%. Also, the figures for the growth in assay [7] and in assay [8] were 108% and 105%, respectively.
Take `NCCCNc1nc2ccccc2c2c(=O)c3cc(Cl)ccc3sc12`: the growth in assay [1] was -6.77% (active); in assay [2], 83%; in assay [3], -71.1% (active); in assay [4], -90.6% (active); in assay [5], -75.4% (active); in assay [6], -92.5% (active). Further, the results for the growth in assay [7] and in assay [8] were -75.6% (active) and -67.4% (active), respectively.
On to `O=c1cc(C(F)(F)F)c2cc(-c3cc4ccccc4c(=O)o3)c(O)cc2o1`, for which the growth is 49.4% in assay [1]; 63.6% in assay [2]; 72.8% in assay [3]; 86.1% in assay [4]; 77.4% in assay [5]; 71.7% in assay [6]. The values for the growth in assay [7] and in assay [8] were 92.8% and 76.5%, respectively.
With `O=C(Nc1cc(Cl)ccc1O)c1ccccc1Nc1ccnc(C(F)(F)F)c1`, the growth was 0.662% (active) in assay [1]; 33.2% in assay [2]; 29.1% in assay [3]; 15% in assay [4]; 8.95% (active) in assay [5]; 2.14% (active) in assay [6]. The growth in assay [7] was 3.95% (active); in assay [8] it was 7.26% (active).
Consider `CCOC(=O)C1=C(c2ccccc2)N=C2N(c3ccccc3)N=C(C(C)=O)N2C1c1ccc(F)cc1` (stereo not drawn), for which the growth is 98.8% in assay [1]; 101% in assay [2]; 102% in assay [3]; 99.9% in assay [4]; 95.1% in assay [5]; 97.8% in assay [6]. The growth was 115% in assay [7] and 97.6% in assay [8].
As to `CC(C)Cc1nc(Nc2ccccc2)[nH]c(=O)c1C#N`, the growth in assay [1] was 40.8%; in assay [2] it was 39%; in assay [3] it was 70.6%; in assay [4], 70.3%; in assay [5], 53.4%; in assay [6], 54.7%. For the same molecule, the growth is 38.1% in assay [7] and 50.6% in assay [8].
For `COc1cc(/C=C/C(=O)c2cc(OC)c(OC)c(OC)c2)ccc1Oc1nc2c(c(=O)n(C)c(=O)n2C)n1C`, the growth in assay [1] was -16.1% (active); in assay [2] it was -57.7% (active); in assay [3], -44% (active); in assay [4], -40% (active); in assay [5] it was 0.476% (active); in assay [6], -80.6% (active). In addition, the growth in assay [7] was -85.9% (active); in assay [8] it was -62.1% (active).
For `ClCCn1cnc2c(SCc3ccccc3)ncnc21`, the growth in assay [1] is 73.8%; in assay [2] it was 70.4%; in assay [3] it was 51.8%; in assay [4], 39.4%; in assay [5] it was 42.5%; in assay [6], 31.5%. Besides, the results for the growth in assay [7] and in assay [8] were 57.4% and 53.2%, respectively.
Turning to `COc1ccc(C2[C@@H](c3ccccc3)C(=O)N2c2cc(OC)c(OC)c(OC)c2)cc1F` (stereo partly drawn), the growth in assay [1] is 61.7%; in assay [2], -2.79% (active); in assay [3], -23% (active); in assay [4], 24.2%; in assay [5], 12.5%; in assay [6] it was 3.36% (active). The figures for the growth in assay [7] and in assay [8] were 15.1% and 13.2%, respectively.
Consider `Cc1ccc(OCCOCCOCCOc2ccc(C)n(O)c2=S)c(=S)n1O`, for which the growth in assay [1] is 14%; in assay [2], 50.4%; in assay [3], 56.3%; in assay [4], 24.5%; in assay [5] it was 20.3%; in assay [6], 9.46% (active). Besides, the figures for the growth in assay [7] and in assay [8] were 57.9% and 30.8%, respectively.
Regarding `O=C(Nc1cccnc1Nc1ccc(Cl)cc1)c1cn(Cc2cccc(Oc3ccccc3)c2)nn1`, the growth was 48.1% in assay [1]; 52.2% in assay [2]; -30.2% (active) in assay [3]; 36.5% in assay [4]; 19.6% in assay [5]; 23.4% in assay [6]. The results for the growth in assay [7] and in assay [8] were 63.9% and 31.8%, respectively.
Take `Oc1ccc(-c2nc3ccc4[nH]ncc4c3c3c2CCCC3)c(F)c1`: the growth in assay [1] is 33%; in assay [2], 13.9%; in assay [3], -23.3% (active); in assay [4], 8.41% (active); in assay [5] it was 26.8%; in assay [6], 4.73% (active). Also, the growth in assay [7] was 41.4%; in assay [8] it was 20%.
With `C#CCOc1cccc(Nc2ncnc3cc(NC(=O)CCl)ccc23)c1`, the growth in assay [1] was -48.9% (active); in assay [2] it was -55.4% (active); in assay [3] it was -75.2% (active); in assay [4] it was -49.7% (active); in assay [5] it was -15.9% (active); in assay [6] it was -61.1% (active). The growth in assay [7] is -67.2% (active); in assay [8], -69.5% (active).
For `CC(O)Cc1c[nH]c(=O)[nH]c1=O` (stereo not drawn), the growth is -19.1% (active) in assay [1]; 105% in assay [2]; 103% in assay [3]; 94.9% in assay [4]; 88.9% in assay [5]; 97.2% in assay [6]. The figures for the growth in assay [7] and in assay [8] were 119% and 95.6%, respectively.
`Cc1ccc2c(c1)sc1nc(-c3c[nH]c4ccccc34)c(Nc3ccccc3)n12`: the growth was 96% in assay [1]; 98.5% in assay [2]; 97% in assay [3]; 94.7% in assay [4]; 98.4% in assay [5]; 104% in assay [6]. The growth in assay [7] was 106%; in assay [8], 105%.
Take `COc1cc(-c2nccc3[nH]c(-c4cccc5[nH]ccc45)nc23)cc(OC)c1OC`: the growth in assay [1] was 39.9%; in assay [2], 42.5%; in assay [3] it was 1.47% (active); in assay [4] it was 27%; in assay [5], 9.9% (active); in assay [6], 4.28% (active). Moreover, the growth is 21.6% in assay [7] and 16.9% in assay [8].
On to `CN(C)CCCNC(=O)c1cncnc1Nc1ccc2c(ccn2Cc2cccc(F)c2)c1`, for which the growth in assay [1] was 101%; in assay [2], 92.2%; in assay [3], 79.6%; in assay [4], 88.3%; in assay [5], 71.4%; in assay [6] it was 66%. Besides, the growth in assay [7] is 97.6%; in assay [8], 98%.
Consider `Clc1cccc(C2Cc3cnccc3-c3[nH]c4ccncc4c32)c1` (stereo not drawn), for which the growth is 34.4% in assay [1]; 50.1% in assay [2]; 39.5% in assay [3]; 44.7% in assay [4]; 20.4% in assay [5]; 32.5% in assay [6]. In addition, the values for the growth in assay [7] and in assay [8] were 76.7% and 44.3%, respectively.
As for `COc1ccc(NC(=O)c2ccc(Nc3ncnc4c3cnn4-c3cccc(F)c3)cc2)cc1`, the growth was 96.1% in assay [1]; 104% in assay [2]; 102% in assay [3]; 103% in assay [4]; 96.5% in assay [5]; 103% in assay [6]. In addition, the growth in assay [7] is 107%; in assay [8], 100%.
For `CNC(=O)c1cc(Oc2ccc3c(c2)sc2nc(-c4ccc(Cl)c(C(F)(F)F)c4)cn23)ccn1`, the growth in assay [1] is 25.7%; in assay [2], 45.9%; in assay [3] it was 65.8%; in assay [4], 68.6%; in assay [5] it was 36.8%; in assay [6] it was 41%. Further, the growth in assay [7] is 80.5%; in assay [8], 82.6%.
